Compounds without any hit were thinned out: in the full panel of roughly 79,000, 15% have a hit. Unmarked numbers belong to inactive results. Calls of active or inactive are those of the source. No stated cut-off is given here; in the data, active means growth inhibition above about 70%; inactive means the rest.
Assay: NCI Yeast Anticancer Drug Screen. Data for the bub3 strain (AID 167)
Settings: S. cerevisiae bub3 mutant strain, at 50.0 µM, stronger effect = higher value
How it was run: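 Yeast carrying a defined mutation is treated with each compound, and growth is compared with that of vehicle-exposed cells to give inhibition.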

Row | SMILES | growth inhibition
1 | COC1=CC(O)(CC(N)=O)c2ccccc2C1=O (stereo not given) | -23.9%
2 | [N-]=[N+]=NC(=O)C1C(c2ccccc2)=C1c1ccccc1 | 27.8%
3 | O=[N+]([O-])c1cc(Cl)ccc1NC(Nc1ccc(Cl)cc1[N+](=O)[O-])C(Cl)(Cl)Cl | 3.6%
4 | Nc1nc2sc3ccccc3c(=O)n2n1 | -3.2%
5 | CCOC(=O)c1ccc(NC(=O)Nc2cc(Cl)ncn2)cc1 | 10.3%
6 | Cc1ccc(S(=O)(=O)NC2C(=O)c3ccccc3C(=O)C2n2ccnc2)cc1 (stereo not given) | 7.8%
7 | N=c1c2ccccc2nc2oc3ccc(Cl)cc3n12 | 15.6%
8 | Cc1c(-c2ccc(N)cc2)c(=O)oc2cc(O)ccc12 | 8.1%
9 | CCCc1ccccc1[N+](=O)[O-] | 8.7%
10 | Cc1cc2c(c(C(=O)NCC(=O)O)c1)Oc1c(cc(C)cc1C(=O)NCC(=O)O)S2 | -29.9%
11 | O=C1NC(=O)[C@H]2C[C@H]3C(=O)NC(=O)[C@H]3[C@@H]12 | 3.8%
12 | OCC(O)COCCCCCCCCCCCCCC1C=CCC1 (stereo not given) | -23.5%
13 | CCCCN1CCSC1=S | 99.5% (active)
14 | N=C(/C(=C/c1cccc2ccccc12)c1ccccc1)c1ccccc1 | -13.7%
15 | COc1ccc2occc2c1 | -0.75%
16 | C=CCN1/C(=C(\C#N)c2nc3ccccc3[nH]2)Sc2c1nc[nH]c2=O | -32.9%
17 | Cc1ccc2c(ccc3nnc(C)n32)c1 | 2.75%
18 | C=CCN1C(=O)/C(=C/c2ccc(OCC(=O)O)cc2)SC1=S | -1%
19 | COc1c2c(cc3c1C1(O)Cc4ccc5c(c4C[N+]1(C)CC3)OCO5)OCO2 (stereo not given) | -4.25%
20 | C=C1C(=O)OC2/C=C(\C)CC(O)/C=C(/C)CC(OC(=O)C(O)(CO)C(C)S)C12 (stereo not given) | -3.8%

Row | SMILES | growth inhibition
21 | CNC(=O)c1ccccc1C | 6.55%
22 | N#CCCCCCCO | 5.35%
23 | O=C(Nc1nccs1)Nc1cc(F)ccc1F | 36.6%
24 | N#CC(c1ccc(Cl)cc1)c1cccc(C(C#N)c2ccc(Cl)cc2)n1 (stereo not given) | 38.4%
25 | O=C1NC(=O)C2(CCC(O)C2)c2cc[n+]([O-])cc21 (stereo not given) | -25.6%
26 | Cn1c(=O)c2c(nc(NCCOC(=S)S)n2C)n(C)c1=O | 5.3%
27 | CCCC=Nc1ccccc1 | 10.8%
28 | COC(=O)c1c(C)cc(OC)c(C/C=C(\C)CCCc2coc(C=C(C)C)c2)c1OC | 12.4%
29 | BrC1=C(c2ccccc2)SC(Br)=C(c2ccccc2)S1 | 5.45%
30 | Cc1ccc(NC(=O)/C=C2\CONC(c3ccccc3)=N2)cc1 | -6.9%
31 | CCOC(=O)NN(C(=O)OCC)C(C(C)=O)c1ccccc1 (stereo not given) | -0.7%
32 | O=c1[nH]c(=O)c2ncn(C3OC(CO)C(O)C3O)c2[nH]1.O=c1[nH]c(=O)c2ncn(C3OC(CO)C(O)C3O)c2[nH]1.[NH2-].[NH2-].[Pt+2] (stereo not given) | -8.5%
33 | c1ccc(N=c2snc3scc(-c4ccccc4)n23)cc1 | 33.5%
34 | COc1ccc([N+](=O)[O-])c2ncncc12 | -10.9%
35 | O=[N+]([O-])c1cccc([I+]c2cccc([N+](=O)[O-])c2)c1 | 97.2% (active)
36 | O=C(Cc1cccc(CC(=O)c2ccccc2)n1)c1ccccc1 | -43%
37 | c1ccc2c(c1)NC1(CCCCC1)S2 | 5%
38 | O=C1OC(c2ccc(O)c(-c3ccccc3)c2)(c2ccc(O)c(-c3ccccc3)c2)c2c(Cl)c(Cl)c(Cl)c(Cl)c21 | -33.1%
39 | CC(=O)Oc1c(C)n(C(C)=O)c2cc(Cl)ccc12 | 6.15%
40 | CCN(CC)c1ccc2cc(-c3nc4ccccc4n3C)c(=O)oc2c1 | 1.35%

Assay: NCI Yeast Anticancer Drug Screen. Data for the mlh1 rad18 strain (AID 175)
Settings: S. cerevisiae mlh1 rad18 strain growth inhibition; at 50.0 µM; stronger effect = higher value
How it was run: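 Test agents were incubated with a yeast strain of defined genotype (DNA damage repair defect). Inhibition of growth was derived by comparison with vehicle-exposed cultures.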

Row | SMILES | growth inhibition
41 | COC1=CC(O)(CC(N)=O)c2ccccc2C1=O (stereo not given) | 4.85%
42 | [N-]=[N+]=NC(=O)C1C(c2ccccc2)=C1c1ccccc1 | -10.2%
43 | O=[N+]([O-])c1cc(Cl)ccc1NC(Nc1ccc(Cl)cc1[N+](=O)[O-])C(Cl)(Cl)Cl | 35.8%
44 | Nc1nc2sc3ccccc3c(=O)n2n1 | -9.85%
45 | CCOC(=O)c1ccc(NC(=O)Nc2cc(Cl)ncn2)cc1 | -6.15%
46 | Cc1ccc(S(=O)(=O)NC2C(=O)c3ccccc3C(=O)C2n2ccnc2)cc1 (stereo not given) | -21.5%
47 | N=c1c2ccccc2nc2oc3ccc(Cl)cc3n12 | -8.55%
48 | Cc1c(-c2ccc(N)cc2)c(=O)oc2cc(O)ccc12 | 8.55%
49 | CCCc1ccccc1[N+](=O)[O-] | -7.1%
50 | Cc1cc2c(c(C(=O)NCC(=O)O)c1)Oc1c(cc(C)cc1C(=O)NCC(=O)O)S2 | 20.9%
51 | O=C1NC(=O)[C@H]2C[C@H]3C(=O)NC(=O)[C@H]3[C@@H]12 | 7.15%
52 | OCC(O)COCCCCCCCCCCCCCC1C=CCC1 (stereo not given) | -30.7%
53 | CCCCN1CCSC1=S | 99.5% (active)
54 | N=C(/C(=C/c1cccc2ccccc12)c1ccccc1)c1ccccc1 | 13.6%
55 | COc1ccc2occc2c1 | 10.1%
56 | C=CCN1/C(=C(\C#N)c2nc3ccccc3[nH]2)Sc2c1nc[nH]c2=O | -49.8%
57 | Cc1ccc2c(ccc3nnc(C)n32)c1 | 10.8%
58 | C=CCN1C(=O)/C(=C/c2ccc(OCC(=O)O)cc2)SC1=S | -13.8%
59 | COc1c2c(cc3c1C1(O)Cc4ccc5c(c4C[N+]1(C)CC3)OCO5)OCO2 (stereo not given) | -60.8%
60 | C=C1C(=O)OC2/C=C(\C)CC(O)/C=C(/C)CC(OC(=O)C(O)(CO)C(C)S)C12 (stereo not given) | -22.7%

Row | SMILES | growth inhibition
61 | CNC(=O)c1ccccc1C | 0.35%
62 | N#CCCCCCCO | 17.5%
63 | O=C(Nc1nccs1)Nc1cc(F)ccc1F | 8.35%
64 | N#CC(c1ccc(Cl)cc1)c1cccc(C(C#N)c2ccc(Cl)cc2)n1 (stereo not given) | 25.3%
65 | O=C1NC(=O)C2(CCC(O)C2)c2cc[n+]([O-])cc21 (stereo not given) | -83.8%
66 | Cn1c(=O)c2c(nc(NCCOC(=S)S)n2C)n(C)c1=O | 15.9%
67 | CCCC=Nc1ccccc1 | 13.1%
68 | COC(=O)c1c(C)cc(OC)c(C/C=C(\C)CCCc2coc(C=C(C)C)c2)c1OC | 25%
69 | BrC1=C(c2ccccc2)SC(Br)=C(c2ccccc2)S1 | 3.75%
70 | Cc1ccc(NC(=O)/C=C2\CONC(c3ccccc3)=N2)cc1 | 1.75%
71 | CCOC(=O)NN(C(=O)OCC)C(C(C)=O)c1ccccc1 (stereo not given) | 17.3%
72 | O=c1[nH]c(=O)c2ncn(C3OC(CO)C(O)C3O)c2[nH]1.O=c1[nH]c(=O)c2ncn(C3OC(CO)C(O)C3O)c2[nH]1.[NH2-].[NH2-].[Pt+2] (stereo not given) | 40.4%
73 | c1ccc(N=c2snc3scc(-c4ccccc4)n23)cc1 | 16.6%
74 | COc1ccc([N+](=O)[O-])c2ncncc12 | 20.6%
75 | O=[N+]([O-])c1cccc([I+]c2cccc([N+](=O)[O-])c2)c1 | 98.2% (active)
76 | O=C(Cc1cccc(CC(=O)c2ccccc2)n1)c1ccccc1 | 10.4%
77 | c1ccc2c(c1)NC1(CCCCC1)S2 | 11.9%
78 | O=C1OC(c2ccc(O)c(-c3ccccc3)c2)(c2ccc(O)c(-c3ccccc3)c2)c2c(Cl)c(Cl)c(Cl)c(Cl)c21 | 1.45%
79 | CC(=O)Oc1c(C)n(C(C)=O)c2cc(Cl)ccc12 | -8.3%
80 | CCN(CC)c1ccc2cc(-c3nc4ccccc4n3C)c(=O)oc2c1 | 14.1%
